Source: publication PMC10726135, “HNF4α isoforms regulate the circadian balance between carbohydrate and lipid metabolism in the liver”
In all, about 18,000 sequences were measured (“log2 normalized intensity”: median about 0.36, highest 2% from about 7.3 on). Shown is part of a subset that was picked to be rich in the highest values.

These sequences were tested against T1, HNF4alpha8 (COS-7 nuclear extract) (Homo sapiens, UniProt P41235-5 1-452) (assay: protein-binding microarray; COS-7 nuclear extract on double-stranded Agilent 4x180k PBM; binding buffer, salt, pH and temperature not given in the material; high values mean tight binding). Conditions: chain copies: 2; label: 3' end of strand 1 on the slide; dsDNA, one strand shown.
T1 sequence: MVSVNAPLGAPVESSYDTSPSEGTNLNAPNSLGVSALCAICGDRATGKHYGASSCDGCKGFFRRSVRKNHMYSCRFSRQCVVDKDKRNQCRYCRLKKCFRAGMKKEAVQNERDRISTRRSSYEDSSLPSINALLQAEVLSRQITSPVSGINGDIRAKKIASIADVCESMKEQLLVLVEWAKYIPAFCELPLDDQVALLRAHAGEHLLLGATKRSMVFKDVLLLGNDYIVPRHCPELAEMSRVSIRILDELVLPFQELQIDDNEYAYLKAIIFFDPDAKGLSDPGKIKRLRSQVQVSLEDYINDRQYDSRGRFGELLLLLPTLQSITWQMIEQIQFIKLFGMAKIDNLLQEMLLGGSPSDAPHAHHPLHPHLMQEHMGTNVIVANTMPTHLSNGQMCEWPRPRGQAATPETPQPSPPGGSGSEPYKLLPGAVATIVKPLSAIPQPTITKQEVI
Method in brief: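 Double-stranded oligonucleotides of ~60 nt, representing ~44,000 test sequences in quadruplicate, made up a custom Agilent SurePrint G3 4x180k array. Nuclear extracts from COS-7 cells transiently transfected by CaPO4 with a human HNF4α isoform expression vector were applied, and bound HNF4α was imaged at 2-µm resolution on an Agilent G2565CA scanner. Binding signal refers to the background-corrected, normalized gProcessedSignal output of Agilent software.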

Row | Sequence | binding signal [log2 normalized intensity]
1 | AAACAATGACCTCTGCACCCTTCCCTGAGTGCCTAGGGAGATTAGAGTATCGGTCGA | 4.47
2 | GATGTTGGGAGGAGTGGACTTTGATCTCAGGCCTAGGGAGATTAGAGTATCGGTCGA | 9.38
3 | TTACATGCCTTATCTGGTTCAAAGGTCATTGCCTAGGGAGATTAGAGTATCGGTCGA | 8.2
4 | GGGGCCTAGCTTGTAAAGGGTAATCTGCTTGCCTAGGGAGATTAGAGTATCGGTCGA | -0.484
5 | TGCCTCTTTTCTGCTTTTGGAATTTGACCTGCCTAGGGAGATTAGAGTATCGGTCGA | 8.78
6 | TTCGGGGCACTGCTCCCTGCCCCTACCCCCGCCTAGGGAGATTAGAGTATCGGTCGA | 5.02
7 | GTGCAAAGGCCTTAAAGTGTAAATATTTGAGCCTAGGGAGATTAGAGTATCGGTCGA | 0.546
8 | TTTGATGGACATTGCTGGTGGTGGTAGATCGCCTAGGGAGATTAGAGTATCGGTCGA | 1.45
9 | AAGGGAGAAAGACATGTTTCTAACTGCCCGGCCTAGGGAGATTAGAGTATCGGTCGA | 0.0984
10 | TTTAGGCAGTTTTTGATCAAGGAGGACTTTGCCTAGGGAGATTAGAGTATCGGTCGA | 4.55
11 | TAAGACTAACCTTTGACCATCCACGGATGCGCCTAGGGAGATTAGAGTATCGGTCGA | 5.5
12 | ATTCATTCCCTAAGATTCTGGTCAAAGGTCGCCTAGGGAGATTAGAGTATCGGTCGA | 7.83
13 | GGTGGGCTGCTCCCAGTGCCCTTTGAACTCGCCTAGGGAGATTAGAGTATCGGTCGA | 8.91
14 | AATGCACTGGTGACTTTAAGTTGACTCCAAGCCTAGGGAGATTAGAGTATCGGTCGA | -0.366
15 | ATTAGAGAACATGTACTTTGTACTGCTTATGCCTAGGGAGATTAGAGTATCGGTCGA | 4.99
16 | CGCCCCCAACGGGCCACGCCCTGCACCCTAGCCTAGGGAGATTAGAGTATCGGTCGA | 4.07
17 | ATCTAAGCTGGACTTTGAACTTCATGTGTGGCCTAGGGAGATTAGAGTATCGGTCGA | 8.61
18 | GGTTCAAAGGTCATTTCTGCTTGCAACCAAGCCTAGGGAGATTAGAGTATCGGTCGA | 5.81
19 | GGAGCAGAGCGATCAAAGGTCACAGAGACCGCCTAGGGAGATTAGAGTATCGGTCGA | 6.2
20 | ATGTGGGGCGTGTGTTAGACTTTGGACCTGGCCTAGGGAGATTAGAGTATCGGTCGA | 9.77
21 | GCTAGGTGGCGGGCTGGCTCAGGACAGGTGGCCTAGGGAGATTAGAGTATCGGTCGA | -0.886

Row | Sequence | binding signal [log2 normalized intensity]
22 | ACACCAGGCCCTCGGCATCATGCCCTTTGGGCCTAGGGAGATTAGAGTATCGGTCGA | 4.63
23 | TGAACTATTGAACCACCAGATAGAGCTTTTGCCTAGGGAGATTAGAGTATCGGTCGA | 0.654
24 | AGCCCTTATATCCACATGGGTCCAAAGTTCGCCTAGGGAGATTAGAGTATCGGTCGA | 9.47
25 | GATAGATATGTTGAAGTGACTAAATGAGAAGCCTAGGGAGATTAGAGTATCGGTCGA | -0.611
26 | CCCTGCAATTTGATTTGTATGATCTTGGGTGCCTAGGGAGATTAGAGTATCGGTCGA | 1.73
27 | CAGGGGTCATCAGATAGATGGTCAGTGAACGCCTAGGGAGATTAGAGTATCGGTCGA | 1.88
28 | TTTGTTGCCTCTTTTCTGCTTTTGGAATTTGCCTAGGGAGATTAGAGTATCGGTCGA | 3.37
29 | TACCATGGGAGACCTCAGGGGTCATCAGATGCCTAGGGAGATTAGAGTATCGGTCGA | 3.08
30 | TACATTTTGCTCTGTTGTGTCAAAGGTCACGCCTAGGGAGATTAGAGTATCGGTCGA | 7
31 | CTGATGAATAGAAAGAGGTCAATGTACTTAGCCTAGGGAGATTAGAGTATCGGTCGA | 2.94
32 | TGCTAAGTGCCATGTAATCAAACTGAACTTGCCTAGGGAGATTAGAGTATCGGTCGA | 2.1
33 | GTGTGGGACTTTGGTCTGCTGAGTCTCATGGCCTAGGGAGATTAGAGTATCGGTCGA | 2.52
34 | CCTCCAGGCCCCAGCCACGCCCTCTAACCCGCCTAGGGAGATTAGAGTATCGGTCGA | 3.33
35 | TGCCCTTTGGCCCCCAGAGCCCCGTGTCTCGCCTAGGGAGATTAGAGTATCGGTCGA | 5.63
36 | GGGTTTGTTTTTTGCCCTTTGTACCCACACGCCTAGGGAGATTAGAGTATCGGTCGA | 8.41
37 | GCAAAGGTCAGCTCATTCCCTAGGGCTCGGGCCTAGGGAGATTAGAGTATCGGTCGA | -0.991
38 | GTGAGGGAGGAGACTTTGACCTCTGCTAGGGCCTAGGGAGATTAGAGTATCGGTCGA | 6.12
39 | AGTGAGCCAAGGTACCCTGGCTTGTAATTCGCCTAGGGAGATTAGAGTATCGGTCGA | -0.844
40 | AGGTGACCTTTGCTCCGGTTCCCAATAAGTGCCTAGGGAGATTAGAGTATCGGTCGA | 5.71
41 | TGAATTCTGCAGCAGATGGCCAGCCTTTGGGCCTAGGGAGATTAGAGTATCGGTCGA | -0.939
42 | TGAGGGGACAAAGTTCGTGGAAAGTGGAAGGCCTAGGGAGATTAGAGTATCGGTCGA | 3.11
